In article PMC5540273 (PLoS ONE, 2017):

Columns and labels:
Conditions in all cases: concentration: 1 μM,replicates: in singlicate; n = 1
[1] = test system: DYRK1B
[2] = test system: DYRK2
[3] = test system: EGFR
[4] = test system: EIF2AK1
[5] = test system: EPHA1
[6] = test system: EPHA2
[7] = test system: EPHA3
[8] = test system: EPHA4
[9] = test system: EPHA5
[10] = test system: EPHA6
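Also: KINOMEscan kinase panel screen.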

SMILES | %Inh [1] [%] | %Inh [2] [%] | %Inh [3] [%] | %Inh [4] [%] | %Inh [5] [%] | %Inh [6] [%] | %Inh [7] [%] | %Inh [8] [%] | %Inh [9] [%] | %Inh [10] [%]
Cc1ccc(C(=O)Nc2ccc(Oc3ccc4nc(NC(=O)C5CC5)cn4c3)c(F)c2)c(=O)n1-c1ccccc1 | 39 | 0 | 0 | 0 | 91.8 | 98.5 | 49 | 90.1 | 45 | 95.4
CN(c1ccccc1CNc1nc(Nc2ccc3c(c2)CC(=O)N3)ncc1C(F)(F)F)S(C)(=O)=O | 30 | 1 | 0 | 0 | 12 | 4 | 0 | 2 | 6 | 34
CN1CCN(CCNc2nc3cc(Oc4ccc(NC(=O)Nc5cc(C(F)(F)F)ccc5F)cc4)ccc3[nH]2)CC1.Cl.Cl [GW768504] | 15 | 0 | 0 | 0 | 0 | 4 | 0 | 28 | 0 | 51
COc1cc2nccc(Nc3ccc(Oc4ccccc4)cc3)c2cc1OC.Cl [GI261656] | 18 | 9 | 88 | 0 | 0 | 5 | 0 | 0 | 0 | 0
CC(C)S(=O)(=O)N1CCN(Cc2ccc3c(c2)nc(NC(=O)c2ccsc2)n3C[C@H](O)c2ccccc2)CC1 [GW635815] | 70 | 21 | 20 | 1 | 0 | 0 | 11 | 15 | 0 | 7
Cl.c1ccc(Oc2ccc(Nc3ccnc4cc(-c5ccc(CN6CCNCC6)o5)ccc34)cc2)nc1 [GW567142] | 0 | 33 | 97.7 | 0 | 77 | 0 | 16 | 0 | 0 | 0
C[C@@H]1CNc2c(sc3ccc4nc(-c5ccc(O)cc5)ccc4c23)C(=O)N1 | 98.1 | 24 | 11 | 0 | 0 | 0 | 14 | 0 | 11 | 5
